Results as given in PubChem BioAssay (NCI).
Compounds without any hit were thinned out: in the full panel of roughly 83,000, 20% have a hit.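 Values shown are percent growth following 48 h exposure of cells in 96-well plates to a single concentration of compound; below 10 was considered active.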 A number with no mark means an inactive call. The source made the active and inactive calls.

system: NCI-H460 lung; experiment: NCI-60 one-dose screen, 48 h (100 = growth as untreated, 0 = no growth, -100 = all killed); conditions: 10 µM

| SMILES | growth |
| --- | --- |
| COc1cc(C2CC(=O)Nc3c2c(C)nn3-c2nc3ccccc3[nH]2)cc(OC)c1O (stereo not given) | 36.2% |
| CCCCC(CC#N)(CCC)CCC | 109% |
| COc1cc(C)c2sc3ccccc3c(=O)c2c1NCCN(C)C | 22.2% |
| O=C(CCl)N1c2ccccc2Sc2ccc3ccccc3c21 | -35.4% (active) |
| CCOC(=O)Nc1ccc2c(c1)C(=O)N(CC)c1ccccc1O2 | 9.56% (active) |
| COc1ccc(-c2cc(/C=C/C(=O)c3ccc(N)cc3)[nH]n2)cc1OC | 3.19% (active) |
| CCCCCCCCCCSC(=N)N (tested in a mixture with another compound) | 52.5% |
| CC(=O)CS(C)(=O)=O | 114% |
| Nc1ccc2c(c1)Cc1cc(N)c(Cl)cc1-2 | 105% |
| CCOC(=O)c1cc(-c2ccccc2)nc(N)n1 | 104% |
| O=C(Nc1ccc(OCc2nnc(-c3ccccc3)o2)c(F)c1)Nc1ccc(Cl)c(Cl)c1 | 36.6% |
| Cc1[nH]nc2c(=S)[nH]c(=O)[nH]c12 | 105% |
| CCC(OC(=O)CC(C)C)c1ccccc1 (stereo not given) | 105% |
| C/C=C\COc1cc(C)c(Cl)cc1Cl | 103% |
| CC(=O)N(O)c1ccc(/C=C/c2ccccc2)cc1 | 8.15% (active) |
| CCOC(=O)c1c(C(F)(F)F)n([O-])c2ccc(OC)cc2[n+]1=O | 18.7% |
| NCCNc1ccc2cc(-c3nc4ccccc4[nH]3)c(=O)oc2c1 | 98.9% |
| Nc1ccc(Sc2ccc3c4c2cccc4c(=O)n2c4ccccc4nc32)cc1 | 9.47% (active) |

| SMILES | growth |
| --- | --- |
| COc1cccc(C(=O)NNc2nc(N3CCOCC3)nc(N3CCN(C(c4ccccc4)c4ccccc4)CC3)n2)c1 | 87.8% |
| COc1cccc(-c2nnc(COc3ccc(-c4nc5ccc(C)cc5[nH]4)cc3OC)o2)c1 | 36.7% |
| CNC(=O)c1cc(Oc2ccc(NC(=O)Nc3ccc(Cl)c(C(C)(C)C)c3)c(F)c2)ccn1 | 48.8% |
| CC(=O)/C(=C\c1ccc(Cl)cc1)c1ccccc1 | 6.31% (active) |
| Cc1cc(C)c(C(=O)OC(C)CNC2CCCCC2)c(C)c1 (stereo not given) | 98% |
| CC(=O)Oc1ccc(C2=Cc3ccc(OC(C)=O)cc3OC2C)cc1 (stereo not given) | 33.7% |
| CC(=O)Nc1nc(C)c(C(=O)NNC=O)s1 | 105% |
| CCCCC(=O)N(c1ccc(Nc2c3ccccc3nc3cc([N+](=O)[O-])ccc23)cc1)S(C)(=O)=O | 14% |
| O=C1/C(=C/c2ccc(O)cc2O)N=C2SCCCN12 | 110% |
| Cc1ccc2c(c1)-c1cc(C)nn1-c1ccc(C#N)cc1O2 | 60.5% |
| O=C(c1ccc(Cl)cc1)c1no[n+]([O-])c1C(=O)c1ccc(Cl)cc1 | 108% |
| Nc1nsc(C(=O)c2ccc(O)cc2)n1 | 110% |
| COc1ccc(C2=Cc3ccc(OC(C)=O)cc3OC2)cc1 | 103% |
| Cc1nc2cc(-n3c(-c4ccc(F)cc4)nc4ccccc4c3=O)ccc2n1Cc1ccccc1 | -38.9% (active) |
| Cc1nnc2c3nnc(-c4ccc(Cl)cc4)n3c3ccccc3n12 | 103% |
| Cc1cc(C)c2c(Nc3ncnc4c3sc3nc(C)cc(C)c34)n[nH]c2n1 | 104% |
| CCCCNC(=O)Oc1ccc(/C(=C(\C)c2ccc(OC)cc2)c2ccc(OCCN3CCCCC3)cc2)cc1 | 34.6% |

system: HOP-92 NSCLC; experiment: as above; conditions: 10 µM

| SMILES | growth |
| --- | --- |
| COc1cc(C2CC(=O)Nc3c2c(C)nn3-c2nc3ccccc3[nH]2)cc(OC)c1O (stereo not given) | 32% |
| CCCCC(CC#N)(CCC)CCC | 99.7% |
| COc1cc(C)c2sc3ccccc3c(=O)c2c1NCCN(C)C | 19.1% |
| O=C(CCl)N1c2ccccc2Sc2ccc3ccccc3c21 | -78.3% (active) |
| CCOC(=O)Nc1ccc2c(c1)C(=O)N(CC)c1ccccc1O2 | 33.7% |
| COc1ccc(/C=C(\c2cc(OC)c(OC)c(OC)c2)c2nnc(-c3cccs3)o2)cc1 | 34.8% |
| COc1ccc(-c2cc(/C=C/C(=O)c3ccc(N)cc3)[nH]n2)cc1OC | 33.5% |
| CCCCCCCCCCSC(=N)N (tested in a mixture with another compound) | 41.8% |
| Nc1ccc2c(c1)Cc1cc(N)c(Cl)cc1-2 | 76.4% |
| CCOC(=O)c1cc(-c2ccccc2)nc(N)n1 | 78.1% |
| CCCOCC(O)CNCCN (stereo not given) | 56.9% |
| O=C(Nc1ccc(OCc2nnc(-c3ccccc3)o2)c(F)c1)Nc1ccc(Cl)c(Cl)c1 | 55.5% |
| Cc1[nH]nc2c(=S)[nH]c(=O)[nH]c12 | 87.9% |
| CCC(OC(=O)CC(C)C)c1ccccc1 (stereo not given) | 92.8% |
| C/C=C\COc1cc(C)c(Cl)cc1Cl | 85.5% |
| CC(=O)N(O)c1ccc(/C=C/c2ccccc2)cc1 | -5.13% (active) |
| CCOC(=O)c1c(C(F)(F)F)n([O-])c2ccc(OC)cc2[n+]1=O | -34.7% (active) |
| Nc1ccc(Sc2ccc3c4c2cccc4c(=O)n2c4ccccc4nc32)cc1 | 28.7% |

| SMILES | growth |
| --- | --- |
| COc1cccc(C(=O)NNc2nc(N3CCOCC3)nc(N3CCN(C(c4ccccc4)c4ccccc4)CC3)n2)c1 | 70.3% |
| C=CCN1C(=O)/C(=C\c2ccc3c(c2)CCC3)SC1=S | 91.5% |
| CNC(=O)c1cc(Oc2ccc(NC(=O)Nc3ccc(Cl)c(C(C)(C)C)c3)c(F)c2)ccn1 | 75.9% |
| CC(=O)/C(=C\c1ccc(Cl)cc1)c1ccccc1 | -0.736% (active) |
| Cc1cc(C)c(C(=O)OC(C)CNC2CCCCC2)c(C)c1 (stereo not given) | 51.9% |
| CC(=O)Oc1ccc(C2=Cc3ccc(OC(C)=O)cc3OC2C)cc1 (stereo not given) | 69.4% |
| CC(=O)Nc1nc(C)c(C(=O)NNC=O)s1 | 67.2% |
| CCCCC(=O)N(c1ccc(Nc2c3ccccc3nc3cc([N+](=O)[O-])ccc23)cc1)S(C)(=O)=O | 39.2% |
| O=C1/C(=C/c2ccc(O)cc2O)N=C2SCCCN12 | 108% |
| Cc1ccc2c(c1)-c1cc(C)nn1-c1ccc(C#N)cc1O2 | 69.1% |
| O=C(c1ccc(Cl)cc1)c1no[n+]([O-])c1C(=O)c1ccc(Cl)cc1 | 88.4% |
| Nc1nsc(C(=O)c2ccc(O)cc2)n1 | 88% |
| COc1ccc(C2=Cc3ccc(OC(C)=O)cc3OC2)cc1 | 91.8% |
| Cc1nc2cc(-n3c(-c4ccc(F)cc4)nc4ccccc4c3=O)ccc2n1Cc1ccccc1 | -15.6% (active) |
| Cc1nnc2c3nnc(-c4ccc(Cl)cc4)n3c3ccccc3n12 | 79.5% |
| Cc1cc(C)c2c(Nc3ncnc4c3sc3nc(C)cc(C)c34)n[nH]c2n1 | 102% |
| CCCCNC(=O)Oc1ccc(/C(=C(\C)c2ccc(OC)cc2)c2ccc(OCCN3CCCCC3)cc2)cc1 | 47.2% |
